Laboratory results reported in PMC4336329 (PLoS ONE, 2015).
Hit rate of the full screen: of about 310,000 compounds, about 14,000 (4.5%) showed an effect of 50% or more. Effects have a minus sign here. This excerpt belongs to a sample that is enriched for strong results.

Target: human ether-à-go-go-related gene (hERG) potassium channel (human, UniProt Q12809)
Assay: primary screen, population patch clamp on CHO cells stably expressing hERG; higher = less effect of the substance
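Note: peak tail current of the secondary pulse compared with the same well before compound.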

Chain of human ether-à-go-go-related gene (hERG) potassium channel (Q12809 whole entry, looked up): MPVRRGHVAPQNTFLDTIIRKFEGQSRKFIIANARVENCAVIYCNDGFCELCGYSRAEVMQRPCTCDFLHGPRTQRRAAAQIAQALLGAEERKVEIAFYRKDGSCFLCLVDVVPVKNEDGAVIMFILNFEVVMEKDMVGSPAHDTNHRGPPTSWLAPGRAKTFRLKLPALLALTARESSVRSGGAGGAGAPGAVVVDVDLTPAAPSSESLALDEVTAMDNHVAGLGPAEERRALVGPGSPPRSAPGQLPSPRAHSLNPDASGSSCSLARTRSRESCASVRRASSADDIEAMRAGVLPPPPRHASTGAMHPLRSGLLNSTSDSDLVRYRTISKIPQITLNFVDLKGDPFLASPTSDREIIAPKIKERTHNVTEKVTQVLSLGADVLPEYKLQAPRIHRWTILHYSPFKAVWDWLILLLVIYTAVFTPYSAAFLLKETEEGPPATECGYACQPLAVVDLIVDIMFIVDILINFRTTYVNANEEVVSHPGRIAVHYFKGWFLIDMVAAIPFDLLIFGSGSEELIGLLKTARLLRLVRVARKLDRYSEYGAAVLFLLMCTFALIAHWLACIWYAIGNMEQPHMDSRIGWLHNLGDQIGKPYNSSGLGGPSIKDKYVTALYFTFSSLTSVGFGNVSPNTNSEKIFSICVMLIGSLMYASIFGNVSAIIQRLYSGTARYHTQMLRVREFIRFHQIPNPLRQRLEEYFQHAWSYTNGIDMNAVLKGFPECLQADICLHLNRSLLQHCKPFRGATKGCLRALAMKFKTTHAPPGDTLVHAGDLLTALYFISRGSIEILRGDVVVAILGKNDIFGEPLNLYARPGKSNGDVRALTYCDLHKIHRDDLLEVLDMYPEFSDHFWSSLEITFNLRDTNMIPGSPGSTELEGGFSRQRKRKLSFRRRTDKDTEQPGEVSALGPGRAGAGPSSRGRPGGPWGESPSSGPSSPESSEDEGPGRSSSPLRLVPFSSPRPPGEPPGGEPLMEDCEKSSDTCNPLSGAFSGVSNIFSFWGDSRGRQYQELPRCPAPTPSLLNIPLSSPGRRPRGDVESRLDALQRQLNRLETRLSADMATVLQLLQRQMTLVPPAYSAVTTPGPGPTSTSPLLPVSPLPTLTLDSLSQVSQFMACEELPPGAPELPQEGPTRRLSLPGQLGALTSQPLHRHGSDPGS

| Compound | hERG current change (%, negative = inhibition) at 10uM |
| --- | --- |
| O=C(NCc1cccnc1)c1cc(Sc2cccc(Cl)c2)nc2ccccc12 | -15.4% |
| CCCCCCn1c(CN2CCCCC2C)nc2c1c(=O)n(C)c(=O)n2C (centres unmarked) | -60.5% |
| O=C(Nc1ccccc1)N(CCCN1CCOCC1)Cc1cccs1 | -40.1% |
| Cc1nc2ccccc2c(=O)n1/N=C/c1ccccc1Cl | 12.8% |
| COc1ccc(OCc2cc(C(=O)NCC(C)Oc3cccnc3)no2)c(Cl)c1 (centres unmarked) | -52.6% |
| Cc1ccccc1NCN1C(=O)C2CCC(C)(C1=O)C2(C)C (centres unmarked) | -0.978% |
| NC(=O)c1ccc(NCC2CCCO2)c([N+](=O)[O-])c1 (centres unmarked) | 12.7% |
| CC(=O)N1CCN(CC(C)(C)NS(=O)(=O)c2ccc(C)cc2)CC1 | 7.76% |
| CCCCCC(=O)Nc1cccc(C2=NOC3(C2)C[C@H](C(N)=O)N(C(=O)COc2ccc(Cl)cc2)C3)c1 (some centres unmarked) | -22% |
| O=C(CCc1nc(-c2ccccc2F)no1)NCCN1CCc2ccccc2C1 | -50.4% |
| CCN(c1ccc(NC(=O)CSCc2c(C)noc2C)cc1)C(C)C | -7.72% |
| Cc1cc2oc(C(=O)N3CCN(CCc4ccccn4)CC3)c(C)c2cc1C | -21.2% |
| O=C(NC(=O)c1ccccc1)NC1(C(F)(F)F)OCCO1 | 2.65% |
| O=C(Nc1cc([N+](=O)[O-])ccc1N1CCCC1)c1ccccc1 | -33.3% |
| CC(C)C[C@@H](CSc1ccc(Br)cc1)N1CCN(C)CCC1=O | -64.7% |
| CCN1CCN(c2cc(C)c3cc(NC(=S)N4CCCC4)ccc3n2)CC1 | -15.9% |
| Cc1cccc(C)c1NC(=O)COC(=O)c1cccnc1 | 4.43% |
| CC1(C)c2cc(O)ccc2OC1N1CCOCC1 (centres unmarked) | 13.6% |
| Fc1ccc(CN2CCSCC2)cc1Br | -11.1% |
| COc1ccc(-n2c(CNC(=O)c3cccs3)n[nH]c2=S)cc1 | 27.7% |
| Cc1ccc(C(=O)Nc2ccccc2SCC2CSc3nc4ccccc4c(=O)n32)cc1 (centres unmarked) | -68.4% |
| COc1ccc(NC(=O)c2cc(-c3ccc(C)cc3)on2)cc1OC | 19.4% |

| Compound | hERG current change (%, negative = inhibition) at 10uM |
| --- | --- |
| COC(=O)c1ccc(Nc2nc(C)cc(C)n2)cc1 | 10.9% |
| Cc1ccc(C(=O)NNC(=O)COc2ccc(Cl)cc2C)o1 | -57.6% |
| Cc1nc(Nc2ccc3c(c2)OCCO3)c2oc3ccccc3c2n1 | -5.62% |
| O=C(OC1CCOC1=O)c1ccc(CO)cc1 (centres unmarked) | 27.4% |
| O=C(c1noc2c1CCCC2)N1CCCCC1 | -0.65% |
| COc1cc(C)c(NC(=S)Nc2cccc(Cl)c2C)cc1OC | 11.1% |
| CCn1cc(C(=O)O)c(=O)c2cc(F)c(N3CCN(C(=S)NC(=O)c4cccc(F)c4)CC3)cc21 | 5.44% |
| Cc1nnc(SCc2nc3ccccc3s2)n1-c1ccccc1 | 2.82% |
| Cl.Nn1cnnc1N/N=C/c1ccc(Cl)c([N+](=O)[O-])c1 | -26.6% |
| COc1ccc(-c2csc(N(C)C(=O)c3cccs3)n2)cc1 | -0.276% |
| Cc1ccccc1Cn1c2ccccc2c2cnn(CC(=O)NCCCN3CCOCC3)c(=O)c21 | -18.6% |
| CCCN1CCc2c(sc(NC(=O)CCS(=O)(=O)c3ccccc3)c2C(N)=O)C1.Cl | -27.3% |
| COc1ccc(OCC(=O)NCc2ccc(Cl)cc2)cc1 | 1.55% |
| COc1ccc(Cl)cc1NC(=O)CSc1nnc(Cc2cccn2C)n1-c1ccc(F)cc1 | -34.6% |
| CN1CCc2nc(SCc3ccc(Cl)cc3)c(C#N)c(-c3cccs3)c2C1 | -66.2% |
| CN(C)CCCN(C(=O)c1ccco1)c1nc2ccc(Br)cc2s1.Cl | -71.8% |
| CCOC(=O)c1cnc2c(OC)cccc2c1NCc1cccnc1 | -72.2% |
| CCc1ccc(CN(C)Cc2nc(Cc3cccc(C(F)(F)F)c3)no2)nc1 | -28.1% |
| Cc1ccc(CNCC2CCCO2)o1 (centres unmarked) | 7.37% |
| Cc1cccc(C(=O)NNC(=O)c2ccc(O)cc2)c1 | -2.31% |
| COc1ccc(/C=C(\NC(=O)c2ccc(C)cc2)C(=O)NCC2CCCO2)cc1 (centres unmarked) | -8.44% |
| CC(Sc1nc(=O)cc(N)n1CCc1ccccc1)C(=O)NCc1ccccc1 (centres unmarked) | 3.18% |
